The source of these data is the supplement of paper PMC10849652.

Targets with a hit are over-represented here; the source holds about 8,800 in all. About 0.5% of all pairs of compound and target were hits. Values without a mark were called inactive.

Chain of UniProt P21953 (P21953 whole entry, looked up): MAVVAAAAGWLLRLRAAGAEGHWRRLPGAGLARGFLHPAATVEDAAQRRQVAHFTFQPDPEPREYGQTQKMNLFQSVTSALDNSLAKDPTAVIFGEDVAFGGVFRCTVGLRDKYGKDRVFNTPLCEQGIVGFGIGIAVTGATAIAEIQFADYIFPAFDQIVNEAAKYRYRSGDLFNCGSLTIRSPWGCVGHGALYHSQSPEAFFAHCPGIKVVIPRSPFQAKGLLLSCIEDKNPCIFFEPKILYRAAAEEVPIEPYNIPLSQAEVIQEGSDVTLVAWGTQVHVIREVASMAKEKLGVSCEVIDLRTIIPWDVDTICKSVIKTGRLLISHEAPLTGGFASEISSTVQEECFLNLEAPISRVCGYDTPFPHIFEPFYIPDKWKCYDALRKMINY
Chain of UniProt Q92879 (Q92879 whole entry, looked up): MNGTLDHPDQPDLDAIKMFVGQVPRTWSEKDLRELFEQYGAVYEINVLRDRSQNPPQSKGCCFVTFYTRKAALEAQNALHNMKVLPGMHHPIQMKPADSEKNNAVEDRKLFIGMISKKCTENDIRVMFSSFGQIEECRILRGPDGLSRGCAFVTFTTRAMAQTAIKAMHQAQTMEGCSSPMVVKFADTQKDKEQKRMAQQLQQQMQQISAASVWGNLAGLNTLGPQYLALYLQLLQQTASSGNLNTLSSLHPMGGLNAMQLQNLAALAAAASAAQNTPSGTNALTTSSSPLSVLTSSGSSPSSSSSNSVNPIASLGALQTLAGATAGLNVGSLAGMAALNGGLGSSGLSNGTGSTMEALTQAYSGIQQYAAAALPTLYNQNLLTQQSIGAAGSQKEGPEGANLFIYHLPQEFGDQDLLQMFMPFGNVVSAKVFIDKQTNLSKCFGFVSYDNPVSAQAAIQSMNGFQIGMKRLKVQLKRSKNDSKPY
Chain of UniProt Q8N5I9 (Q8N5I9 whole entry, looked up): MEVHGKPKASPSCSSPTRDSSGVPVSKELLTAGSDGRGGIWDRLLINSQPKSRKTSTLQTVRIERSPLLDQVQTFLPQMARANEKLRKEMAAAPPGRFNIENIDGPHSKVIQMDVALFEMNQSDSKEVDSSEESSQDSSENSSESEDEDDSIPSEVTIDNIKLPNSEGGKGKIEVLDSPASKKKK
Chain of UniProt P23634 (P23634 whole entry, looked up): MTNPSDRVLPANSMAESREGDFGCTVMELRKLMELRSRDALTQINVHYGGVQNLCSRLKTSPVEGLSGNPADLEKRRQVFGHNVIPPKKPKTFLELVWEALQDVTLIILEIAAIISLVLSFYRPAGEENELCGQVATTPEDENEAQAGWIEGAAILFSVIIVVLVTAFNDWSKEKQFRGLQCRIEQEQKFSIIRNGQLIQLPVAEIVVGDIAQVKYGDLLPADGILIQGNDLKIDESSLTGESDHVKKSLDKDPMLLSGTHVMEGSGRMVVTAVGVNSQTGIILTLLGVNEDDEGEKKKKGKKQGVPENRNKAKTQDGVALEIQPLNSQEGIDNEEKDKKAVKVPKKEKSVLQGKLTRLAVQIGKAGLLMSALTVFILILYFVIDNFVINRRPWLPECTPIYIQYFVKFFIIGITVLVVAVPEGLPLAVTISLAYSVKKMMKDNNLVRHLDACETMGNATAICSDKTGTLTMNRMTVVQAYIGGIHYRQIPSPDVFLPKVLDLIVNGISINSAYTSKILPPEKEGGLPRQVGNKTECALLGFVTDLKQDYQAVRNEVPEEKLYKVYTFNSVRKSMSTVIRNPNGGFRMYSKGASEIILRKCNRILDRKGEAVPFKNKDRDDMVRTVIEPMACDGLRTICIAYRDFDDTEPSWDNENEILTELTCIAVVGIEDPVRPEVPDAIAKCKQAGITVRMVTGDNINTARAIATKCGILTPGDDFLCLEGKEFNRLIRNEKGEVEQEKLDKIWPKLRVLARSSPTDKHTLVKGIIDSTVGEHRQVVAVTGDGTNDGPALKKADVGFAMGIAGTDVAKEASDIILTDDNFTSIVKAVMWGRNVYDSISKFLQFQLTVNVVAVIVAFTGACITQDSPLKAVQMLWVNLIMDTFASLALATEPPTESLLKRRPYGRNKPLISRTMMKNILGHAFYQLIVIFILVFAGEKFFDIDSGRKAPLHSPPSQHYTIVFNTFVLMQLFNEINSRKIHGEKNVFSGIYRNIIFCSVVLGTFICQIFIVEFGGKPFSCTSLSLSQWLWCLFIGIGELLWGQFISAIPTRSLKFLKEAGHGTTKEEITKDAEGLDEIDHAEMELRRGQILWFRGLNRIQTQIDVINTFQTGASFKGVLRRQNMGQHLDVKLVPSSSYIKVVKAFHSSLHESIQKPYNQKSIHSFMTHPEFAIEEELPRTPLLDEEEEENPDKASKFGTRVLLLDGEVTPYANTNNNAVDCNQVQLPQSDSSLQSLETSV
Chain of UniProt Q96SN8 (Q96SN8 whole entry, looked up): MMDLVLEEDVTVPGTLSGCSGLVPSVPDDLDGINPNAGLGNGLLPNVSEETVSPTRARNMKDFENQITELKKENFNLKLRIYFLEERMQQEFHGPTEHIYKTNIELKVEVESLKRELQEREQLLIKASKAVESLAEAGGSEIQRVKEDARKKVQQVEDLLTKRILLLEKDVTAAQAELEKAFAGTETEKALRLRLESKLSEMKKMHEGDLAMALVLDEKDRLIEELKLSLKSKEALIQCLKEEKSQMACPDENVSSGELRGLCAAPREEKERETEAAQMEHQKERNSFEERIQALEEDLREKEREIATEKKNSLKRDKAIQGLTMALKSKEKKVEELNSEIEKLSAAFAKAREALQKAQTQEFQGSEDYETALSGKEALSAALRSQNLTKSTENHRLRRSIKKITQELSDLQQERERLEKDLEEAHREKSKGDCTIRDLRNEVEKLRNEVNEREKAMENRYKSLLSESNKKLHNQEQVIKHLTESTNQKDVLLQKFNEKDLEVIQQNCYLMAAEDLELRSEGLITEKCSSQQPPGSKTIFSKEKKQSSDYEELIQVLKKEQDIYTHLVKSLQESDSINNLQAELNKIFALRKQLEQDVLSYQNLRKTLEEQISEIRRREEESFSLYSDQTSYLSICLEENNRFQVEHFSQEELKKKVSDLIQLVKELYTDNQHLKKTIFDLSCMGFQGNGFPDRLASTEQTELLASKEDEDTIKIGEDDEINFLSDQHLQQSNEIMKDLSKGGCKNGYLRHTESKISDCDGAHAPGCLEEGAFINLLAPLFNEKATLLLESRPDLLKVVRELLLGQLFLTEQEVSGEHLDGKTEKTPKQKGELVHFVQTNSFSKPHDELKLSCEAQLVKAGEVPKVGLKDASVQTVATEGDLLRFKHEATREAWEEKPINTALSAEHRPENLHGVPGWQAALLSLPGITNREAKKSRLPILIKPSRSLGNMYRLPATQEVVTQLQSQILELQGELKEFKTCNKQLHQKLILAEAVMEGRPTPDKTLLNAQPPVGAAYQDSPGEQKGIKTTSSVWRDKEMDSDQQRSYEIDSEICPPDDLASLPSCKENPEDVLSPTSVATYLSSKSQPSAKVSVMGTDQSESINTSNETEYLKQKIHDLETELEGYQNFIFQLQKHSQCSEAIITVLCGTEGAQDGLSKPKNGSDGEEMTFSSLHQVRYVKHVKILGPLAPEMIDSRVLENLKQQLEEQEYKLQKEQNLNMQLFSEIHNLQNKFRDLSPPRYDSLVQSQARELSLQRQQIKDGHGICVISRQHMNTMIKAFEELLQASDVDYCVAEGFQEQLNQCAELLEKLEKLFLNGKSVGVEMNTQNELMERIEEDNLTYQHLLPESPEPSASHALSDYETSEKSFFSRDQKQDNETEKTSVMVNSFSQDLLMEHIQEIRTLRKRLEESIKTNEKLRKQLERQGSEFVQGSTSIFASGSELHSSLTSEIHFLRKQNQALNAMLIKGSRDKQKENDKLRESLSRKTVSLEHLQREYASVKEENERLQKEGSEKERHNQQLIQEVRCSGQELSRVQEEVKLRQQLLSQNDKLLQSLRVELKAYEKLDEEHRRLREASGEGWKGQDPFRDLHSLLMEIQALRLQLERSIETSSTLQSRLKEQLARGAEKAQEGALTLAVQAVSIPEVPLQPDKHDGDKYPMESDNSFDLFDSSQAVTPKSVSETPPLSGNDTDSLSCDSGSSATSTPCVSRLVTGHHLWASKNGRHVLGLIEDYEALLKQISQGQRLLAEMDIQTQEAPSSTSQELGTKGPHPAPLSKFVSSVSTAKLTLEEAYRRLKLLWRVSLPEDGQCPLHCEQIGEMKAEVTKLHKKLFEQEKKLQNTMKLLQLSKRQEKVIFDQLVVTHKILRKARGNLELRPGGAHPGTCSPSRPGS
Chain of UniProt P27824 (P27824 whole entry, looked up): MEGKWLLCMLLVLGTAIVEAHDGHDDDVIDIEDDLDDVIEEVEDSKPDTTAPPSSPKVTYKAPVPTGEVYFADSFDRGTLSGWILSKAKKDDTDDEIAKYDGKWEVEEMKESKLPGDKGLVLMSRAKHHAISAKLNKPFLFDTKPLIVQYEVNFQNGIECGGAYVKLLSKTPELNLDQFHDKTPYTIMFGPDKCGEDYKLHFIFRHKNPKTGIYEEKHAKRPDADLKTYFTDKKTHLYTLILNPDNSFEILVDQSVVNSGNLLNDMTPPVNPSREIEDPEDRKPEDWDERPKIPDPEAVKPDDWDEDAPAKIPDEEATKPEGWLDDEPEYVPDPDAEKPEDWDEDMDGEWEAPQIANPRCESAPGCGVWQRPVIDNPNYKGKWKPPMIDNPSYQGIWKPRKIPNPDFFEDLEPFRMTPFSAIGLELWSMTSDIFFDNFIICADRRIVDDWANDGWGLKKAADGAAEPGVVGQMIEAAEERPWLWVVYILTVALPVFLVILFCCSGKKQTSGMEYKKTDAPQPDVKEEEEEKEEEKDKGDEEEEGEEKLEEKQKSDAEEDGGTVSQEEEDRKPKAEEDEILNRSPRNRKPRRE
Chain of UniProt Q9Y6H1 (Q9Y6H1 whole entry, looked up): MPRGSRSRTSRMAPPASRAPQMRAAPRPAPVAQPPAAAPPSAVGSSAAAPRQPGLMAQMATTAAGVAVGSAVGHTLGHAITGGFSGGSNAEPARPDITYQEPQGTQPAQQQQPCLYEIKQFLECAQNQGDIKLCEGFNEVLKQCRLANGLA
Chain of UniProt P18859 (P18859 whole entry, looked up): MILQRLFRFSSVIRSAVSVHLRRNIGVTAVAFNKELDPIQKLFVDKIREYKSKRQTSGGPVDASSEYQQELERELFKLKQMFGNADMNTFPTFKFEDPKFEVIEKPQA

Compound in this assay: CN1CC[C@H](c2c(O)cc(O)c3c(=O)cc(-c4ccccc4Cl)oc23)[C@H](O)C1 [alvocidib]
The experiment in a line: log2 fold change, soluble protein after heating vs DMSO (PISA); higher = thermal stabilisation; K562 lysate, 10 uM; active = over 0.2 and 3.5 SD of the protein, either way, in both replicates (recomputed). Summed up:
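Dounce homogenisation of K562 pellets in PBS pH 7.4 with 1 mM MgCl2 produced a crude extract, used at 1 mg/mL protein. Exposure to 10 μM compound lasted 30 min, and aliquots were then heated for 3 min across 48°C-58°C, pooled and brought to 0.5% NP-40 at 4°C. The supernatant after 21,000xg for 90 min was quantified by TMTpro 16plex LC-MS/MS with channel sums equalised. Duplicate values are given as log-two fold change in thermal stability relative to solvent controls.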
Take BRD4 (UniProt O60885): the log2 fold change was -0.003.

For CAMKK1 isoform 2 (UniProt Q8N5S9), the log2 fold change was 0.088. For ATG13 isoform 2 (UniProt O75143) the value was -0.106; for ATAD1 (UniProt Q8NBU5), -0.047. For BSDC1 (UniProt Q9NW68) the value was -0.033.

For the target ATP5PF isoform 2 (UniProt P18859), the log2 fold change was 0.203. Take CAD (UniProt P27708): the log2 fold change is 0. Under CHCHD2 (UniProt Q9Y6H1) stands -0.061. For CHCHD4 isoform 2 (UniProt Q8N4Q1) the value was -0.145; for CCNC (UniProt P24863), 0.182; for CELF2 isoform 3 (UniProt O95319), 0.067. Under CEP120 (UniProt Q8N960) stands -0.046; under CCDC25 (UniProt Q86WR0), 0.132; under CELF1 isoform 4 (UniProt Q92879), 0. In the case of BNIP1 (UniProt Q12981), the log2 fold change was 0.231. On to CHD5 (UniProt Q8TDI0), for which the log2 fold change is -0.005. For ATP2B4 (UniProt P23634) the value was -0.116; for CANX isoform 2 (UniProt P27824), -0.024. Under BCKDK (UniProt O14874) stands 0.029; under CCAR2 (UniProt Q8N163), -0.052; under CDC40 (UniProt O60508), 0.016. For CDK5RAP2 (UniProt Q96SN8) the value was 0.018. Regarding CD63 (UniProt P08962), the log2 fold change is -0.184.

On to ATR (UniProt Q13535), for which the log2 fold change was -0.134.

CCDC47 (UniProt Q96A33): the log2 fold change is 0.009. For CCNA2 (UniProt P20248) the value was 0.044; for CHD4 isoform 2 (UniProt Q14839), -0.004. Under CENPQ (UniProt Q7L2Z9) stands -0.122. Turning to BLM (UniProt P54132), the log2 fold change was 0.082. As to ATP6V0A2 (UniProt Q9Y487), the log2 fold change is -0.129.

Consider BTAF1 (UniProt O14981), for which the log2 fold change is -0.001. For CDC42EP4 (UniProt Q9H3Q1) the value was -0.086; for BMS1 (UniProt Q14692), -0.016; for CDK9 isoform 2 (UniProt P50750), 0.578 (active). For C12orf45 (UniProt Q8N5I9) the value was -0.13. Under BCKDHB (UniProt P21953) stands 0.062. With CDC45 isoform 3 (UniProt O75419), the log2 fold change is 0.031. For the target BUD23 isoform 3 (UniProt O43709), the log2 fold change is -0.126. As for CARD9 (UniProt Q9H257), the log2 fold change was -0.011.
